Laboratory results from ChEMBL document CHEMBL4513216, “Probing the Open Global Health Chemical Diversity Library for Multistage-Active Starting Points for Next-Generation Antimalarials” (ACS Infect Dis, 2020).
The campaign covered roughly 69,000 compounds. About 8,600 (12%) showed an effect of 50% or more. The entries come from a sample that favours strong results as a whole.

These compounds were tested on Plasmodium berghei (assay: Screen against P. berghei liver stage (PbLuc), transformed with Luciferase, at 10uM). Details: tested at 10 uM.
Type: functional, HepG2
With Cc1nc(CN2CC[C@H]3[C@H]2CCN3c2nncs2)cs1 the INHIBITION was 40.8%. For O=C(c1cc(=O)[nH]c(=O)[nH]1)N1CCCCC1c1ccc(F)cc1 (centres undefined), the INHIBITION was 30.1%. CCOCC(O)CN1CCN(C(=O)c2cccc(OC)c2)CC1 (centres undefined) showed an INHIBITION of -33.7%. Cc1noc(C)c1CNCc1nn(-c2ccccc2)c2c1CCC2 gave an INHIBITION of -0.159%. In the case of Cc1c(F)cc(C(=O)O)cc1S(=O)(=O)Nc1ccccc1, the INHIBITION is reported as 20.265%. CCNC(=O)[C@@H]1C[C@H](NC(=O)c2cc(=O)[nH]c3ccc(C)cc23)CN1C gave an INHIBITION of 29.4%. For CC(C)Nc1ncnc2c1CCN(C(=O)[C@H]1CCCO1)CC2, the INHIBITION was -12.2%. Compound COc1ccc(NC(=O)N2CCN(c3ncccn3)CC2)cn1 has an INHIBITION of -7.11%. Work on COc1nc2ccn(CCc3cnccn3)c(=O)c2cc1C#N yielded an INHIBITION of 72.6%. Work on O=C(c1cn(CC(=O)N2CCCCCC2)c2ccccc12)C1CC1 yielded an INHIBITION of 27.8%. CNC(=O)c1cn[nH]c1C1CCN(Cc2sccc2C)C1 (centres undefined) gave an INHIBITION of -14.1%. CC(C)c1noc(CCC(=O)Nc2cc(C(F)(F)F)c[nH]c2=O)n1 gave an INHIBITION of 41.5%. CN1CCO[C@H]2CN(C(=O)c3ccoc3)C[C@H]21 was tested, and the INHIBITION was 54.4%. CCN(Cc1ccc(F)cc1Cl)C1CCS(=O)(=O)C1 (centres undefined) was tested, and the INHIBITION was 21.6%. In the case of CN(C)Cc1cncc2c1CCN(CC(=O)N(C)C)C2, the INHIBITION is reported as 72%. In the case of O=c1[nH]nc2c(S(=O)(=O)N3CCCC3)cccn12, the INHIBITION is reported as 6.12%. Compound c1cc(CN2CCO[C@H]3[C@H](OCC4CCOCC4)CC[C@@H]32)co1 has an INHIBITION of -34.9%. In the case of CC1CN(C)CCN1C(=O)c1cccn1Cc1ccncc1 (centres undefined), the INHIBITION is reported as 8.08%. For Cc1nc(S(=O)(=O)N2CCSC3(CCCCC3)C2)cn1C, the INHIBITION was -12.1%. With Cc1cc2[nH]cc(C(=O)N3CCCCC3c3ccc(F)cc3)c(=O)n2n1 (centres undefined) the INHIBITION was 17.8%. In the case of Cc1ccc2c(n1)N(CCN(C)C)CCN(C(=O)c1ccsc1)C2, the INHIBITION is reported as 40.4%. Compound CCCN1CCN(C(=O)CCn2nc(C(F)(F)F)c(Br)c2C)CC1 has an INHIBITION of 6.67%. CNC(=O)c1ccc(C2CN(C(=O)COC)CCO2)nc1 (centres undefined) showed an INHIBITION of -26.8%. Cc1csc(C2(NCc3nc(-c4ccco4)oc3C)CCCC2)n1 showed an INHIBITION of 64.5%. In the case of CCc1nnc(C2Cc3ccccc3CN2Cc2nc(C3CC3)no2)o1 (centres undefined), the INHIBITION is reported as 60.9%. For CCCNC(=O)c1sc(Nc2ccc(Cl)cn2)nc1C, the INHIBITION was -19.7%. Work on COCCCNC(=O)CN(C)C(=O)c1ccc(-n2cccc2)cc1O yielded an INHIBITION of 39.25%. With CC(C)[C@@H]1CN(CCCOc2ccc(F)cc2)C[C@H]1NS(C)(=O)=O the INHIBITION was 54.5%. Work on O=C(c1cnc(-c2ccco2)s1)N1CCOc2ncccc21 yielded an INHIBITION of -40.6%. In the case of CCn1c(=O)nc(N)c2c(-c3ccc(OC)cc3)csc21, the INHIBITION is reported as 23.9%. Cc1cc(C)n(C2CN(c3ncnc4c3CCNCC4)C2)n1 was tested, and the INHIBITION was 40.5%. Compound Cc1nc(C)n(CC2CN(CCCOc3ccc(F)cc3)CCO2)n1 (centres undefined) has an INHIBITION of 25.6%. Cc1ccc(CN2CCc3onc(C(=O)Nc4cccnc4)c3C2)o1 was tested, and the INHIBITION was -12.2%. With COc1cc(N2CC3(CCN(c4ncccn4)C3)C2)ncn1 the INHIBITION was 12.1%. Compound Cc1cc(CNC(C)Cn2cncn2)ccc1Br (centres undefined) has an INHIBITION of 41.4%. Compound Cc1cc(CN2CC[C@H]3C[C@H](c4nc(C5CC5)cs4)O[C@@H]3C2)no1 has an INHIBITION of 74.7%. Compound COc1ccc2c(c1)[nH]c1c(N(C)CC3OCCO3)ncnc12 has an INHIBITION of -13.6%. With CN(C)C(=O)N1C[C@@H]2COC[C@]2(c2nnc(C3CC3)o2)C1 the INHIBITION was 54.7%. Compound CC(C)c1nc(C2CCCN(C(=O)c3ccc4[nH]nnc4c3)C2)no1 (centres undefined) has an INHIBITION of -6.14%. CCc1cc(N2CCC(Nc3ccc(Cl)cn3)CC2)ncn1 was tested, and the INHIBITION was 84.6%. In the case of CCc1noc(CS(=O)(=O)Cc2ccccc2Cl)n1, the INHIBITION is reported as 52.6%. Cn1nc(C(=O)NCc2ccc(OC3CCCCC3)nc2)ccc1=O was tested, and the INHIBITION was 47.7%. For Cn1ccnc1CN1CCCC1Cn1cccn1 (centres undefined), the INHIBITION was -14%. c1c(CN2CCCC2)nc2n1CCNC2 was tested, and the INHIBITION was 33.4%. c1ccc(CN2CCCC(c3nccnc3-n3ccnc3)C2)cc1 (centres undefined) showed an INHIBITION of 33.5%. Compound Cc1ccccc1C(=O)N1CC(C(=O)NCC2CC2)C2(CCOCC2)C1 (centres undefined) has an INHIBITION of -41.4%. CCCC1CN(CCOC)C(=O)c2cccnc2O1 (centres undefined) showed an INHIBITION of 26.8%. For CN(C)CC1CN(c2cnc3ccccc3n2)CCO1 (centres undefined), the INHIBITION was 38.8%. Cc1cc(C2CCCN2Cc2ccc(S(=O)(=O)N(C)C)o2)on1 (centres undefined) gave an INHIBITION of 5.9%. Compound CO[C@@]1(C)C[C@@H](O)C12CCN(C(=O)CCn1c(C)cccc1=O)CC2 has an INHIBITION of 46.4%. Work on CCn1nnc(NCc2cc(Cl)cc(Cl)c2OC)n1 yielded an INHIBITION of -11.6%. Compound COc1c(C)cnc(CSc2nnc(NC3CC3)s2)c1C has an INHIBITION of 57.7%. In the case of CCn1cnnc1CNC(=O)NC(c1cccs1)C1CCCC1 (centres undefined), the INHIBITION is reported as -9.76%. Cn1nc(C(=O)NCCc2ccc(OC3CCCC3)cc2)ccc1=O was tested, and the INHIBITION was 35.5%. For CN1CCN(CCCN(C)S(=O)(=O)CC2CCCCC2)CC1, the INHIBITION was 54.4%. With CN(Cc1cccnc1)C[C@@H]1OC[C@H]2CN(C(=O)C3CC3)CC[C@H]21 the INHIBITION was 76.2%. With CCNc1ncc(C(=O)NC(CC)c2ccnn2C)cn1 (centres undefined) the INHIBITION was 48.2%. Work on O=C1COc2ccc(Cl)cc2CN1CC1CC1 yielded an INHIBITION of -8.66%. With Cc1ccccc1-c1cncc(C2CCN(Cc3ccccn3)CC2)n1 the INHIBITION was 19.6%. COc1ccc(C)cc1NC(=O)CNc1ccn(CC(N)=O)n1 was tested, and the INHIBITION was -41.6%. Work on COc1ccccc1-c1cc(C(=O)Nc2nc[nH]n2)[nH]n1 yielded an INHIBITION of -36%. c1cc(CN2C[C@H](OCC3CCOCC3)[C@H]3COC[C@H]32)co1 gave an INHIBITION of 57.3%. With Cn1ncc2c1NC(=O)CC2c1ccccc1Cl (centres undefined) the INHIBITION was 54.5%. For Cc1nc(N)ncc1C(=O)N1CCCC(CCc2ccccc2F)C1 (centres undefined), the INHIBITION was 43.9%. With Cc1cnccc1NCCNC(=O)C1CCCN(Cc2ccco2)C1 (centres undefined) the INHIBITION was 24.3%. In the case of CCc1nnc(C2Cc3ccccc3CN2Cc2nc(C)no2)o1 (centres undefined), the INHIBITION is reported as 9.64%. CS(=O)(=O)N1CCc2nc(NC(=O)Nc3c(F)cccc3F)sc2C1 gave an INHIBITION of 9.54%. Compound O=C(CC(F)(F)F)Nc1cc(F)ccc1OCC1CCCO1 (centres undefined) has an INHIBITION of -6.14%. Cc1ccc2oc(C(=O)N3CCCC(n4ccnc4C)C3)cc2n1 (centres undefined) gave an INHIBITION of 20.33%. Compound c1cnn(CCNCc2nnc(C3CC3)o2)c1 has an INHIBITION of 53.5%. With COC(=O)c1ccc(N(C(=O)c2ccncc2)C(C)C)c(C)c1 the INHIBITION was 7.18%. In the case of O=C1CC2(CCCCN2C(=O)Cc2ccccc2)CN1c1cccnc1 (centres undefined), the INHIBITION is reported as 70.1%. CNc1cc(C2CN(Cc3coc(C)n3)CCO2)nc(C)n1 (centres undefined) showed an INHIBITION of -3.31%. CCNC(=O)NCCCn1nc2ccccn2c1=O was tested, and the INHIBITION was -12.2%. With CN(C)Cc1ccnc(C2CCCN2Cc2cc3ccccc3s2)n1 (centres undefined) the INHIBITION was 19.6%. In the case of Oc1nnc(-c2cccs2)c2sc(N3CCCCC3)nc12, the INHIBITION is reported as 54.3%. For Cc1ccnc(OC[C@@]23CCO[C@@H]2CCN(C2CCC2)C3)n1, the INHIBITION was -16.9%. For CC(C)Nc1nc(N2CCOCC2)nc2c1CN(CC(=O)N(C)C)CC2, the INHIBITION was 20.5%. With CCCN(CC)c1ccc(C(=O)N2CCCC2c2cnn(C)c2)cn1 (centres undefined) the INHIBITION was 22.3%. Compound C[C@@H]1C[C@@H]2CCN(Cc3ccncc3)C[C@H]2O1 has an INHIBITION of 15.9%. In the case of CCOCC(=O)Nc1cccc(Oc2ccccn2)c1, the INHIBITION is reported as -13.4%. With Cc1ccc(C(N)c2cccc(S(C)(=O)=O)c2)c(C)c1 (centres undefined) the INHIBITION was -24.2%. For Cc1ccccc1CC(C)(C)NC(=O)c1cccc(OCC(N)=O)c1, the INHIBITION was 36.3%. Compound COC(=O)C(NC(=O)CCc1ccco1)c1cc(F)ccc1F (centres undefined) has an INHIBITION of -4.16%. For Cc1nc(C)c(C(=O)NCCNc2ncccc2C#N)s1, the INHIBITION was 13.3%. Compound Cn1cnc(C(=O)N2CC3(CCN(S(=O)(=O)c4ccccc4)C3)C2)c1 has an INHIBITION of -4.02%. Work on CC(c1nc(C2CC2)no1)N1CCN(CCN2CCCC2=O)CC1 (centres undefined) yielded an INHIBITION of -65.2%. Cc1ccc(C(N)=O)c(N2Cc3cnc(C(C)(C)C)nc3C2)n1 was tested, and the INHIBITION was 17.1%. Work on O=C(Cc1cccc(F)c1)NC1CCCc2cn[nH]c21 (centres undefined) yielded an INHIBITION of 18.7%. For O=C(c1cnc(-c2cnccn2)s1)N1CCCC(n2cccn2)C1 (centres undefined), the INHIBITION was 10%. CC(Cc1ccco1)NC(=O)NCc1ncnn1C (centres undefined) was tested, and the INHIBITION was 86.2%. Compound CCN(C(=O)c1ccc2nnc(C3CCN(S(C)(=O)=O)C3)n2c1)C(C)C (centres undefined) has an INHIBITION of 33.1%. CCc1ncc(C(=O)NCCN2CCNC2=O)cn1 gave an INHIBITION of 22.285%. Work on O=C(c1ccco1)N1CC[C@@H]2[C@H]1CCC(=O)N2c1ccccc1 yielded an INHIBITION of 30.3%. With CCc1nc2n(n1)CC(NCC(=O)Nc1cc(C(C)(C)C)no1)CC2 (centres undefined) the INHIBITION was -13.5%. With Cc1cc(C)nc(Nc2cccc(C3CCCN(CC4CC4)C3)n2)n1 (centres undefined) the INHIBITION was 47.2%. CC(CNc1cncc(-n2cccn2)n1)N(C)c1ccccc1 (centres undefined) showed an INHIBITION of 10%. With CCc1ncc(C(=O)N2CC[C@H]3CC[C@@H](C2)N3C)cn1 the INHIBITION was 61.4%. For Cc1ccnc(OC[C@]23COC[C@H]2CN(C(=O)c2cnccn2)C3)n1, the INHIBITION was 32.2%. In the case of Cn1ncc2c(N3CCC(F)(F)CC3)nc(-c3ccncc3)nc21, the INHIBITION is reported as 31%. Work on COc1cccc2c3c(c(=O)n(C)c12)CCC(C)(C)O3 yielded an INHIBITION of 12.3%. For COc1ccc(C(=O)N2CCCCC2c2ccccn2)c(OC)n1 (centres undefined), the INHIBITION was 53.2%. With CCc1nccn1C1CCCN(C(=O)c2ccc3[nH]cnc3c2)C1 (centres undefined) the INHIBITION was 3.16%. With Cc1csc(CN2CC[C@H]3C[C@H](c4nnc(C)[nH]4)O[C@@H]3C2)n1 the INHIBITION was 23.5%. CCOCCn1nc(C)cc1C(=O)N(C)Cc1cccc2ncccc12 showed an INHIBITION of 36%. O=C(Cc1ccc(F)cc1)NCCNCC1CNc2ccnn2C1 (centres undefined) was tested, and the INHIBITION was 19.7%. Cc1cccc(CN2CC[C@@H]3O[C@@H](C(=O)N4CCN(C)CC4)C[C@@H]32)n1 gave an INHIBITION of -5.25%. With CS(=O)(=O)NC1CCN(C(=O)c2cnc(-c3cccnc3)nc2)CC1 the INHIBITION was -32.8%. O=C(c1cccnc1)N1CCC2(CC1)CCN(Cc1ccccn1)C2=O showed an INHIBITION of -20.1%.
